# Experimental data taken from ChEMBL document CHEMBL4513216, “Probing the Open Global Health Chemical Diversity Library for Multistage-Active Starting Points for Next-Generation Antimalarials” (ACS Infect Dis, 2020).
# Screen size: about 69,000 compounds; about 8,600 (12%) showed an effect of 50% or more. Only a selection was taken, and strong results are over-represented in it overall.
# System: Plasmodium berghei
# Test: Screen against P. berghei liver stage (PbLuc), transformed with Luciferase, at 10uM
# Assay type: functional, HepG2
# Conditions: tested at 10 uM
row,Compound,INHIBITION [%]
1,O=C(Cc1ccccn1)N1CCc2c(O)nc(-c3cnccn3)nc2C1,52
2,COC1CN(C(=O)C2CC2)CCC(=O)N(C)c2ccccc21 (stereo unspecified),29
3,Cc1ccc(OCC(O)CN(C)CC(=O)Nc2cc(C)on2)c(C)c1 (stereo unspecified),77.9
4,Cc1ncc2c(n1)CN(CC(=O)Nc1nnc(C)s1)CC2,34.7
5,CS(=O)(=O)N1CCC(C(=O)NC(Cc2ccsc2)c2ccccn2)CC1 (stereo unspecified),40.9
6,Cc1cc(C)c(N(CC(O)CNCc2ccco2)S(C)(=O)=O)c(C)c1 (stereo unspecified),9.96
7,Cn1nc(C2CCCN(Cc3ccc(F)c(F)c3)C2)c2nccnc21 (stereo unspecified),54.4
8,CC(C)Cn1cncc1-c1nc2c([nH]1)CCCNC2=O,-21.8
9,CS(=O)(=O)N1C[C@@H]2COC[C@]2(C(=O)NCCc2cccs2)C1,24.9
10,COc1ccc(CN2CC[C@H](c3nc4cccc(C(N)=O)c4[nH]3)C2)cc1,22.3
11,Cc1ccc2cccc(C(=O)NCC3CCN(C(C)C)C3)c2n1 (stereo unspecified),50.1
12,O=C(c1coc(COc2cccc3cnccc23)n1)N1CCCCCC1,84.1
13,CC1COCCN1C(=O)Nc1cnc2c(cnn2C(C)C)c1 (stereo unspecified),-27.9
14,CC(C)CNC(=O)c1cn(-c2ccccn2)c(=O)c2ccccc12,13.9
15,CN(C)Cc1cnc(C2CCN(C(=O)c3cc(F)cc(F)c3)C2)[nH]1 (stereo unspecified),2.05
16,CCc1nccn1-c1cncc(C2CCCN2Cc2ccccc2)n1 (stereo unspecified),45.6
17,COc1ccc(Cl)cc1CC(=O)NS(=O)(=O)c1ccc(C(N)=O)cc1,-18
18,O=c1c2sccc2nc2n1CCN(Cc1ccsc1)CC2,5.11
19,CC(C)(C)NC(=O)N1CCC(Oc2ccc(C(F)(F)F)cn2)CC1,86.3
20,Cc1ccc(CN2CCc3c(COCC4CC4)nn(C)c3C2)s1,59.3
21,CSCC(C)N(C)S(=O)(=O)c1ccc(Cl)cc1C#N (stereo unspecified),50.8
22,O=C(c1cc[nH]n1)N1CCCC1C1CCN(Cc2ccccc2)CC1 (stereo unspecified),37.9
23,OC1CCN(C2CCN(Cc3cnc(-c4cccs4)nc3)CC2)CC1,25.1
24,CCC(CNC(=O)c1cccc(S(=O)(=O)NC)c1)N1CCCC1 (stereo unspecified),18

row,Compound,INHIBITION [%]
1,Cn1cccc1C(=O)N1CCC2(CC1)CC(N1CCOCC1)C2,-23.3
2,Cc1[nH]c(=O)[nH]c(=O)c1CN1CCCC(CCc2ccc(F)cc2F)C1 (stereo unspecified),-13.5
3,Cc1cnn(CCNCC(=O)NC(c2ccccc2)c2ccccc2)c1,-18.9
4,CCc1ccc(CNC(=O)Nc2cc(C)on2)s1,39.7
5,CNC(=O)[C@@H](c1ccccc1OC)N1CCC[C@H]1C(=O)NC(C)(C)C,-22.4
6,CC(=O)N1CCC2(CCN(C(=O)c3ccc(Cl)c(C(F)(F)F)c3)C2)C1 (stereo unspecified),50.9
7,COc1ncc(C2(O)CCN(Cc3cccs3)CC2)c(OC)n1,8.48
8,Cc1nn(C)c(C)c1C1CCCN1C(=O)c1cnc2onc(C)c2c1 (stereo unspecified),-2.53
9,Cn1cnnc1S(=O)(=O)C1CCN(S(=O)(=O)c2ccccc2F)CC1,15.7
10,COc1ccc(C[C@H]2CN(c3nnc(C)s3)CC[C@@H]2OC)cc1,-3.83
11,c1csc(CCNc2nc(-c3ccncc3)nc3c2CCNCC3)c1,31.6
12,CCOCC(O)CN1CCN(C(=O)c2cccc(OC)c2)CC1 (stereo unspecified),-33.7
13,CC(C)Oc1ccccc1C1CC(=O)Nc2nc(N3CCOCC3)sc21 (stereo unspecified),-41.2
14,N#Cc1cccnc1Oc1cc(F)c(CN2CCCC2)c(Cl)c1,11.4
15,CC(C)c1cc(NC(CO)CO)n2nccc2n1,33.2
16,Cc1ccc(-c2cc(N)c(=O)n(C(C)C(N)=O)n2)o1 (stereo unspecified),-6.88
17,Cc1oc(C(=O)O)cc1S(=O)(=O)Nc1ccc(Br)cc1Cl,-18.8
18,CS(=O)(=O)NCCNCc1ccc(Br)s1,-40.7
19,CCn1ncc(CN2CCC(O)(Cn3ccc4ncccc43)CC2)c1C,19.6
20,Cc1nn(C)c(Cl)c1C1CCCN1C(=O)c1ccncc1 (stereo unspecified),38.5
21,CC(CNCc1ccc(F)cc1)Oc1ccccn1 (stereo unspecified),13.8
22,COCCOCC(=O)NCc1ccc(N(C)C)nc1,26.1
23,CN(Cc1ccc(C(=O)O)cc1)C(=O)c1sccc1OC(F)F,52.5
24,COc1ccc(CCNC(=O)N2CCN(C)[C@@H]3CS(=O)(=O)C[C@@H]32)cc1,31.9

row,Compound,INHIBITION [%]
1,O=C(O)CSc1nnc(-c2ccn[nH]2)n1-c1ccccc1C(F)(F)F,27.4
2,Cc1cn2c(n1)CCC(NC(=O)CCC(F)(F)F)C2 (stereo unspecified),54.9
3,CC(C)c1cc(NC2CCN(C(=O)N3CCCC3)CC2)ncn1,74.7
4,Cc1noc(C)c1CN1CCn2cc(CN3CCOCC3)nc2C1,-50
5,Cc1noc(CNC(=O)c2ccccc2-n2cc(CN)cn2)n1,20.8
6,Cn1cnc2cc(CCC(=O)Nc3nc[nH]n3)ccc21,39.2
7,CCn1ncc(S(=O)(=O)N2CCCC3(CC=CNC3=O)C2)c1C (stereo unspecified),46.2
8,Cc1cc2nc(SCC(=O)N3CCCC3)n(C(C)C)c(=O)c2[nH]1,-19.7
9,OC(CN1CCN(CC2CC2)CC1)c1ccc(Br)cc1 (stereo unspecified),-63.6
10,c1c(CN2CCOCC2)nc2n1CCN(C1CCOCC1)C2,27.5
11,CCn1cc(CN(C)C(=O)c2cc(C(F)(F)F)n(C)n2)cn1,-6.42
12,COCC(C)(C#N)NC(=O)COc1ccccc1Br (stereo unspecified),-3.81
13,COc1ccc(C(=O)NC2CC2)c(OC2CCN(CCCSC)CC2)c1,60.3
14,CC(C)NC1CCc2[nH]c(=O)ccc2C1 (stereo unspecified),86.2
15,CCOc1cccc(C2CC(=O)NCc3nc(N(C)C)sc32)c1 (stereo unspecified),11.7
16,O=C(c1cnc(-c2ncccn2)s1)N1CCCC1Cn1cccn1 (stereo unspecified),-24.3
17,Cc1cc(-c2cnc(N3CCN(C)CC3)nc2C(C)C)on1,47.95
18,O=S(=O)(N1CCCCCC1)N1CCc2sccc2C1,20.8
19,CC1CN(C(=O)c2ccc(=O)n(C)c2)c2ccccc2NC1=O (stereo unspecified),-12.2
20,Cn1ccnc1CN1CCN2C[C@H](Oc3ccccc3)C[C@H]2C1,39.8
21,CO[C@@H]1CCN(C(=O)Cc2ccsc2)[C@H]1Cc1cccnc1,-41
22,COc1ccc(CN(Cc2cncn2C)CC2CCCO2)cc1OC (stereo unspecified),15.9
23,CC(=O)NCC(=O)N1Cc2cc(C#N)ccc2C1c1cnco1 (stereo unspecified),65.9
